Results published in article PMC4336329 (PLoS ONE, 2015).
The campaign covered roughly 310,000 compounds. About 14,000 (4.5%) showed an effect of 50% or more. Effects have a minus sign here. The sample holds strong results, similar compounds and a random draw of the others, so the mix is not that of the screen.

What follows are compounds tested against human ether-à-go-go-related gene (hERG) potassium channel (human, UniProt Q12809) (assay: primary screen, population patch clamp on CHO cells stably expressing hERG; higher = less effect of the substance).
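Further: peak tail current of the secondary pulse compared with the same well before compound.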

Sequence of human ether-à-go-go-related gene (hERG) potassium channel (Q12809 whole entry, looked up): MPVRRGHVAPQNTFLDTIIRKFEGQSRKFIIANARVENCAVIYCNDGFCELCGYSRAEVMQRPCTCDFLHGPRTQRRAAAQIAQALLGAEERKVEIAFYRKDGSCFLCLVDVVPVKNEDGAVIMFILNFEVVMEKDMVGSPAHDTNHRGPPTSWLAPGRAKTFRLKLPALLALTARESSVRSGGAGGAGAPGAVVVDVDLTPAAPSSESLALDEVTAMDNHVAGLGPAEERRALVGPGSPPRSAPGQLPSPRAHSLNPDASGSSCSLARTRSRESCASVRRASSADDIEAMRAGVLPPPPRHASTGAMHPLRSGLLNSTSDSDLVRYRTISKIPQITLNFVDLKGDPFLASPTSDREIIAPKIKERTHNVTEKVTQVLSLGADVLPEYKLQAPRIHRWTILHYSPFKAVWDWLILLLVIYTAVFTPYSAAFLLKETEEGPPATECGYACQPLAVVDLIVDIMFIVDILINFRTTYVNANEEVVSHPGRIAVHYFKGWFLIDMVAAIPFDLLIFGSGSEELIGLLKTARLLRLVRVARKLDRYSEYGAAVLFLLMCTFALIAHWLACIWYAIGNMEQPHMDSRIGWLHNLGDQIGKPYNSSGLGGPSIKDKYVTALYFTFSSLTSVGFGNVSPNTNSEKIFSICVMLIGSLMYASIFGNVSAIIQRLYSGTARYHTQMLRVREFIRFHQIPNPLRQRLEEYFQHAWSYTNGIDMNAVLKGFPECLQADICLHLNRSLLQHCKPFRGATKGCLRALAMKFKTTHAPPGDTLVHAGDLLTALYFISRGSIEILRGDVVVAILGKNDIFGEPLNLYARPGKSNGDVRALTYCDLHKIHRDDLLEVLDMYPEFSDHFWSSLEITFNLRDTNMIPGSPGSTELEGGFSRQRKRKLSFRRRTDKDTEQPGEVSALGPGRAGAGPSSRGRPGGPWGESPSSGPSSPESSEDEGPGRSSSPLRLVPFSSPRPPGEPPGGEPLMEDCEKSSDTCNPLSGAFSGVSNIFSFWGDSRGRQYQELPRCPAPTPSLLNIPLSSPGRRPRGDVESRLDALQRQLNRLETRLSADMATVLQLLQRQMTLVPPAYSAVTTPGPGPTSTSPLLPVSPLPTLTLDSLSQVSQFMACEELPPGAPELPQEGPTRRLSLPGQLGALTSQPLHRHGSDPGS

SMILES | hERG current change (%, negative = inhibition) at 10uM
CC1(C)CC(=O)C2=C(C1)Nc1ccccc1N=C2.Cl | -8.52%
Cc1cc(C)c(S(=O)(=O)N2CCOC2CNC(=O)C(=O)NCCc2ccc(S(N)(=O)=O)cc2)c(C)c1 (stereo not shown) | -17.8%
Cc1cc(NC(=O)COc2ccccc2C)ccc1NC(=O)c1cccs1 | 0.541%
C=CCn1c(SCc2ccc3nonc3c2)nnc1-c1cccs1 | -68.7%
O=C1CCC(C(=O)N(Cc2ccco2)C2(C(=O)NC3CCCC3)CCCCC2)N1 (stereo not shown) | 13.4%
COc1ccc([C@@H]2CC=C(C(=O)O)[C@H](c3ccc(F)cc3)N2S(=O)(=O)c2ccc(C)cc2)cc1OC | 10.5%
O=C(NCCc1c[nH]c2ccccc12)C1CCN(Cc2ccc(Br)cc2)CC1 | -54%
O=C(COC(=O)CN1C(=O)C2CCCCC2C1=O)Nc1cc(S(=O)(=O)N2CCOCC2)ccc1Cl (stereo not shown) | -12.6%
O=C(NCCO)/C(=C/c1ccc2c(c1)OCO2)NC(=O)c1ccc(Br)cc1 | -69.5%
COC(=O)c1sccc1NC(=O)CC1C(=O)NCCN1C(=O)c1ccc(N(C)C)cc1 (stereo not shown) | 7.57%
Cn1c(=O)c2c(nc(CN3CCN(C(=O)c4ccco4)CC3)n2CCc2ccccc2)n(C)c1=O | -66.3%
Cc1cc(C(=O)NC2CCN(Cc3ccccc3)CC2)n[nH]1 | -19.8%
COc1cccc(N2CCN(c3ccc4nnc(CCC(=O)Nc5ccccc5OC)n4n3)CC2)c1 | -62.6%
O=C(/C=C/c1ccccc1[N+](=O)[O-])N1CCN(c2ccccc2F)CC1 | -13.8%
COc1cc(C(=O)N2CCN(C(=O)COc3ccc4ccccc4c3)CC2)cc(OC)c1OC | -73%
CC(C)(C)C(=O)Nc1ccc(N=Nc2ccccc2)cc1 | -0.305%
CC1CN(C(=O)/C=C/c2ccc3c(c2)OCO3)CC(C)O1 (stereo not shown) | -21%
CC1CC(=O)C2=C(C1)Nc1ccccc1N=C2 (stereo not shown) | -4.46%
Brc1ccc(CN2CCSCC2)cc1 | -65.1%
Cc1sc2ncn(CC(=O)NCCCC(=O)N3CCN(Cc4ccc5c(c4)OCO5)CC3)c(=O)c2c1C | -6.94%
CCN1CCN(C(=S)Nc2cc(C(=O)OC)ccc2C(=O)OC)CC1 | 16.9%
CCN(CC)CCN(C(=O)c1ccc2c(c1)CCCC2)c1nc2ccc(C)cc2s1.Cl | 10.1%
CCOC(=O)C1(Cc2ccccc2)CCN(Cc2cn(CC(=O)OC)c3ccccc23)CC1 | -78.1%
Cc1cc(=O)[nH]c(N2CCN(Cc3ccccc3)CC2)n1 | -2.95%
CCn1c(SCC(=O)Nc2nc(C)cs2)nnc1-c1ccco1 | -50.8%
COc1cc(Nc2cc(C)nc3ncnn23)cc(OC)c1 | -8.29%

SMILES | hERG current change (%, negative = inhibition) at 10uM
COc1ccc(S(=O)(=O)N2CCN(CC(=O)Nc3ccccc3OC)CC2)cc1 | -5.56%
COc1ccc(CN2CCN(C3CCC3)CC2CCO)cc1C (stereo not shown) | 8.14%
COc1ccccc1/C=C1\SC(=S)N(CCC(=O)NCCCn2ccnc2)C1=O | -44.7%
CC(C)Oc1ccc(CNC(=O)Oc2ccccc2)cc1 | 8.19%
Cc1ccc(-n2c(SCC(=O)N3CC(=O)Nc4ccccc43)nc3ccccc3c2=O)cc1 | -1.05%
O=C(C1COc2ccccc2O1)N1CCN(Cc2ccccc2)CC1 (stereo not shown) | -7.63%
O=C(NCc1ccncc1)Nc1cc(Cl)ccc1Cl | -8.6%
CC(C)Cc1ccc(S(=O)(=O)N2CCN(C(=O)c3ccco3)CC2)cc1 | -11.1%
CCSc1ccc2nnc(-c3cccs3)n2n1 | -34%
Cc1cc(C)c(C)c(OCC(=O)N2CCN(c3ccccn3)CC2)c1 | -33.6%
CC(=O)Nc1ccc(NCc2cccs2)cc1 | 6.07%
CN(C(=O)c1ccnn1C)C1CCCN(Cc2ccccc2F)C1 (stereo not shown) | 15.2%
CC1(C)CC(=O)C2=C(C1)OC1=C(C(=O)CC(C)(C)C1)C2c1ccc(O)c([N+](=O)[O-])c1 | 14%
O=C(NCc1ccccc1)C1=C[C@@H](c2ccc3c(c2)OCO3)C[C@@H](OCc2ccc(CO)cc2)O1 | -25%
NC(=O)CC(NC(=O)c1ccccc1)c1ccc(N2CCN(c3ccccc3)CC2)c([N+](=O)[O-])c1 (stereo not shown) | 1.33%
CCOCCCNCC(O)c1ccccc1.O=C(O)C(=O)O (stereo not shown) | 3.55%
O=C(C1CCC1)N(CCc1ccccc1)Cc1nc2ccccc2c(=O)[nH]1 | -4.04%
CCOC(=O)c1cnc2c(ccc3ccccc32)c1NCCN(C)C | -7.47%
Nc1nc(SC2c3cccc4cccc(c34)C2NS(=O)(=O)c2ccccc2)n[nH]1 (stereo not shown) | 5.88%
CCCCN(C(=O)COc1ccc(C)cc1OC)c1c(N)n(CCC)c(=O)[nH]c1=O | 4.7%
O=C(COc1ccccc1[N+](=O)[O-])N(Cc1cccc(Br)c1)C1CCS(=O)(=O)C1 (stereo not shown) | -57.8%
O=C(Cc1ccccc1)N1CCN(c2ccc([N+](=O)[O-])cc2)CC1 | -55.2%
Nc1ccccc1-c1nnc(-c2ccc(-c3ccccc3)cc2)o1 | 10.1%
Cc1ccc(S(=O)(=O)N2CCN(Cc3cc(=O)n4ccccc4n3)CC2)cc1C | -40.5%
OCCCc1nc2n(n1)C(c1ccccc1)C=C(c1ccccc1)N2 (stereo not shown) | -17.3%
CCCCn1c(N)c(N(CCC(C)C)C(=O)COC(=O)c2ccccc2)c(=O)[nH]c1=O | 3.79%
